Screens (PubChem)
D2 ag-1 – HTS Assay for Allosteric Agonists of the Human D2 Dopamine Receptor: Primary Screen for Agonists. 340,000 compounds, 0.53% hits. AID 485358, 2010. HEK293 T-REx D2 cells, calcium flux agonist mode. activation, % at 2 µM;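 active = activation over 3 SD above normal in the single-dose calcium agonist read, cut at about 30% in these data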; note: 0% is about no effect
Target sequence (P14416 whole entry, looked up): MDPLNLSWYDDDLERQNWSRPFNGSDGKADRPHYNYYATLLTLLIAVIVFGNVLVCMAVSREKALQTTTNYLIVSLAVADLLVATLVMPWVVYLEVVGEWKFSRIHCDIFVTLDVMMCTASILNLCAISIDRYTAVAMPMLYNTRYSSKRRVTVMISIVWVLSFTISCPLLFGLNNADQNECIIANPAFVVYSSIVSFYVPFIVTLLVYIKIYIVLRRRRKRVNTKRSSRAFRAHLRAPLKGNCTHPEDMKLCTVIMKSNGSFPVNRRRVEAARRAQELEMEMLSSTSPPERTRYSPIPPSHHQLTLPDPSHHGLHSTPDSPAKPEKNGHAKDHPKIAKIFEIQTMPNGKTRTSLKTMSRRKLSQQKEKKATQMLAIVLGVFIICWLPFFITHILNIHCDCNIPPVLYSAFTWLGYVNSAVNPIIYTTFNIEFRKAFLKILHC
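Agonism is scored from calcium flux in a force-coupled, inducible HEK293 cell line expressing D2, read kinetically for 180 s after compound addition against dopamine controls.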
D2 PAM-1 – Beta-Arrestin HTS for Positive Allosteric Modulators of the Human D2 Dopamine Receptor: Potentiators; D(2) dopamine receptor (Homo sapiens), P14416; DiscoveRx D2 beta-arrestin cells, luminescence, 90 min; 100% = 57 uM dopamine signal; potentiation, % (concentration not given with the values); 360,000 compounds, 0.23% hits; AID 624464, 2012; in the data active = potentiation above about 50%; inconclusive = mostly about 30% to 49%
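D2 cells co-treated with compound plus 50 nM dopamine (EC20) for 90 min at 37 deg C to detect potentiation. Beta-arrestin recruitment was read as enzyme-fragment luminescence after 1 h at ambient temperature. Full response was set by 57 uM dopamine.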
D2 ag-2 – Beta-Arrestin HTS for Positive Allosteric Modulators of the Human D2 Dopamine Receptor: Agonists | D(2) dopamine receptor (Homo sapiens), P14416 | DiscoveRx PathHunter D2 beta-arrestin, luminescence, 90 min; 100% = 57 uM dopamine signal | activation, % (test concentration not listed) | 360,000 compounds, 0.084% hits | AID 624465, 2012; in the data active = activation above about 40%; inconclusive = between about 15% and that limit
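DiscoveRx PathHunter D2 beta-arrestin cells (2,100/well) attached overnight, then compound-stimulated 90 min at 37 C in HBSS/10 mM HEPES/0.1% Tween-20 buffer; beta-galactosidase complementation read by luminescence after 1 h at ambient temperature. Dopamine 57 uM final (EC100) as control.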
D2 PAM-2 – HTS Assay for Positive Allosteric Modulators of the Human D2 Dopamine Receptor: Primary Screen for Potentiators; D(2) dopamine receptor (Homo sapiens), P14416; HEK293 T-REx D2, calcium flux, EC20 dopamine potentiation; potentiation, % at 10 µM; 340,000 compounds, 0.34% hits; AID 485347, 2010;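 active = potentiation over 3 SD above the plate norm, cut at about 30% in these data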; note: 0% is about no effect
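Using a no-wash calcium dye in inducible, force-coupled HEK293 Trex cells expressing D2, we tracked fluorescence each second for 180 s after compound, then for 180 s after EC20 dopamine to detect augmented signalling.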
D2 antag – HTS Assay for Allosteric Antagonists of the Human D2 Dopamine Receptor: Primary Screen for Antagonists | D(2) dopamine receptor (Homo sapiens), P14416 | HEK293 TREx D2 cells, calcium flux, dopamine EC80 | inhibition, % at 10 µM | 340,000 compounds, 2% hits; in the data active = inhibition above about 30%; inactive = below that, where a call was filed; note: 0% is about no effect
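Measurement of antagonist activity uses fluorescent calcium dye in inducible HEK293 T-REx D2 cells: 10 s baseline, compound addition with 180 s read, EC80 dopamine addition with a further 180 s read.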
* marks the source's active call; other numbers are inactive results; ? = inconclusive; · = not tested or not shown. The list is not random: actives were taken first. Their share in the collection is about 2.4%.

SMILES	D2 ag-1	D2 PAM-1	D2 ag-2	D2 PAM-2	D2 antag
COc1ccc(-c2cc3ccccc3n2CC(O)CN2CCCCC2)cc1 (stereo not drawn)	0.6	-23.5	-0.2	-22.2	42.9*
OC(COc1cc(Cl)c(Cl)cc1Cl)CN1CCN(c2ncccn2)CC1 (stereo not drawn)	26.1	-31.4	11.1	-22.2	36.9*
CCCS(=O)(=O)c1ncc(Cl)c(C(=O)N2CCN(c3ccc(OC)cc3)CC2)n1	-0.5	·	·	0.1	·
COCCn1c(CNC(=O)c2ccc(C)cc2)nc2cccnc21	0.5	·	·	-8.6	·
Cn1nnc2cc(C(=O)N3CCC(c4ccccc4)C3)ccc21 (stereo not drawn)	1.6	-19.6	-2.3	103.3*	11.5
COc1ccc(CCNC(=O)Cn2cc(C(=O)c3ccc(Cl)cc3)c(=O)c3ccc(C)nc32)cc1OC	-1.7	·	·	2.3	·
COc1ccc(CCN=CC2=C(O)CC(C)(C)CC2=O)cc1	-0.5	9.3	-1.9	2.8	31.4*
CCOC(=O)C1(C)C=C(Nc2ccc(C(=O)O)cc2)C(=O)N1c1ccc(C(=O)O)cc1 (stereo not drawn)	0.2	·	·	·	·
O=C(CCCn1c(=O)c2ccccc2n(Cc2cccc(F)c2)c1=O)NC1CCN(Cc2ccccc2)CC1	18.0	·	·	-19.7	39.6*
COc1cc(C(=O)O/N=C(\N)c2ccncc2)cc(OC)c1OC	-0.6	84.0*	13.6	-8.6	12.8
CCN(CC(=O)Nc1ccccc1OC)CC(=O)Nc1ccccc1-c1ccccc1	-1.7	1.3	2.5	11.0	-10.2
Cc1noc(C)c1S(=O)(=O)N1CCC(C(=O)Nc2ccccn2)CC1	0.2	14.8	-2.0	34.5*	3.3
CC(=O)Nc1ccc(OCC(O)CN2CCN(c3cc(Cl)ccc3C)CC2)cc1 (stereo not drawn)	19.4	-20.6	-2.6	-24.6	92.6*
O=C(NCc1ccccc1)c1cc(C2CCCCN2C(=O)c2cccs2)on1 (stereo not drawn)	·	-12.9	-4.0	·	·
COc1ccccc1N1CCN(CC(=O)N2N=CCC2c2ccccc2)CC1 (stereo not drawn)	-0.3	-22.5	-9.9	-17.8	41.7*
COc1ccc(/C=N/NC(=O)c2sccc2OCc2ccc(F)cc2)cc1OC	-0.6	17.1	-2.4	-8.2	36.7*
COC(=O)c1cc(NC(=O)c2cccc(Cl)c2)c(=O)oc1/C=C/Nc1cc(C)cc(C)c1	41.2*	·	·	8.9	5.2
O=C(O)CCCCCCCCCCCNC(=O)NC12CC3CC(CC(C3)C1)C2	-1.0	-7.9	-2.7	9.4	-6.4
COc1cccc(OCCNCc2ccccc2)c1	2.5	-12.8	-1.1	-29.6	41.1*
COc1ccccc1N1C(=O)CC(c2ccccc2)CC1=O	1.5	-12.9	-3.6	12.5	4.8
Cc1cc(C(=O)CSc2nnc(-c3ccccc3)o2)c(C)n1CC1COc2ccccc2O1 (stereo not drawn)	0.5	9.2	1.4	14.6	-16.8
COc1ccc(-c2[nH]c3c(c2-c2c(-n4cccc4)n(C)c(=O)[nH]c2=O)c(=O)[nH]c(=O)n3C)cc1F	-0.6	·	·	5.7	·
COc1ccc(Cl)cc1C(=O)NNC(=S)NC(=O)c1ccc(F)c(F)c1	29.9	-7.1	-3.8	-2.9	40.4*
CCOC(=O)C1CCCN(Cc2ccc(-c3ccccc3)cc2)C1 (stereo not drawn)	1.7	-79.6	-2.8	-16.0	57.9*
CC(C)n1c(O)c(N=NC(=O)CNC(=O)c2cccnc2)c2ccccc21	-0.1	-33.8	-5.0	2.7	40.9*
SMILES	D2 ag-1	D2 PAM-1	D2 ag-2	D2 PAM-2	D2 antag
Brc1ccccc1OCCCCN1CCCCC1	1.9	-4.7	-4.7	-28.7	75.8*
CC(C)c1ccc(OCC(=O)Nc2c3c(nn2C(C)(C)C)CS(=O)(=O)C3)cc1	-0.6	57.4*	10.2	13.5	4.1
Cc1ccc(NC(=O)CSc2nc(C3CCCC3)nc3c2c(=O)n(C)c(=O)n3C)c(C)c1	0.0	·	·	-9.9	·
COc1c2ccc(C(=O)NCc3cc(C(F)(F)F)cc(C(F)(F)F)c3)cc2nn1C	0.1	-9.1	0.2	-8.8	40.8*
O=C(Nc1cccs1)Nc1cccnc1Cl	-2.5	0.1	-2.9	-4.7	36.7*
CN(Cc1nccs1)C(=O)C1CCC(=O)N(CCc2ccc(Cl)cc2)C1 (stereo not drawn)	-0.2	-5.7	-0.8	-5.5	32.7*
CCN(CC)S(=O)(=O)c1ccc(NC=C(C#N)C#N)cc1	-0.2	-1.7	2.7	-2.1	74.1*
S=c1[nH]nc(-c2ccc(Br)o2)n1Cc1ccccc1	-0.8	-10.5	1.5	34.7*	-12.7
Fc1ccc(N2CCN(C3=Nc4cccc5cccc3c45)CC2)cc1	-3.5	-17.7	-3.4	-0.9	8.2
Cc1onc(-c2ccccc2)c1C(=O)OCCOc1ccccc1F	1.7	-3.8	0.2	2.5	37.6*
Cn1c(=O)oc2cc(S(=O)(=O)NCCN3CCCCCC3)ccc21	0.6	8.5	0.2	-9.1	14.9
CC1CCCCN1C(=O)c1cc(-c2ccc3c(c2)OCO3)on1 (stereo not drawn)	-0.4	-1.9	-4.1	11.0	-32.2
COc1cc2c(cc1OC)C1=C(C#N)CN(C3CCCCC3)CN1CC2	-1.6	-6.5	3.7	2.3	40.2*
Cc1c(C(=O)Nc2ccc3c(c2)OCO3)sc2nc(-c3ccccc3)cn12	0.1	-14.2	-0.9	·	66.7*
CCOCCCNC(=O)Cc1ccc(F)cc1	0.9	·	·	-7.6	2.4
O=C(Cc1ccc(-c2ccccc2)cc1)NCCS(=O)(=O)N1CCN(c2cccc(Cl)c2)CC1	-0.3	·	·	-8.8	·
Cc1cccc(-c2nnn3c2nc(NCCc2ccc(S(N)(=O)=O)cc2)c2cc(Cl)ccc23)c1	0.5	·	·	14.8	·
COc1ccc(S(=O)(=O)/N=C2/C=CC(=O)C(C)=C2C)cc1	-0.3	10.4	11.2	16.3	-2.1
CC(Oc1ccc(F)cc1)C(=O)Nc1cc(S(=O)(=O)N2CCCCC2)ccc1N1CCOCC1 (stereo not drawn)	-0.3	3.2	0.4	2.0	37.3*
Cc1ccc(/C=[N+](\[O-])c2ccc(N(C)C)cc2)c2nsnc12	9.2	8.2	2.5	-4.2	48.4*
COc1ccc(S(=O)(=O)Nc2c(O)ccc3ccccc23)cc1OC	·	106.9*	?	·	·
Cc1cc(C)cc(NC(=O)CN2CCN(c3ccccn3)CC2)c1	3.4	-24.7	2.2	11.9	15.8
COCC(=O)Nc1cc(C(=O)Nc2ccccc2C)ccc1Cl	-0.3	-6.1	-1.1	-0.1	31.5*
Cc1ccc(CN2CCN(Cc3ccc(-n4cccn4)cc3)CC2CCO)cc1 (stereo not drawn)	-1.4	-13.7	1.3	-17.9	-14.6
O=C(Nc1ccc(S(=O)(=O)Nc2ccccc2)cc1)N1CCCC1	-1.0	·	·	-7.9	·
